Laboratory results: PubChem BioAssay (NCI)
Several values for one entry are separate records, joined by “and”; a condition that tells them apart may be missing. Equal entries are not always repeated. This is part of a sample that, as a whole, favours compounds with a hit. Of some 83,000 tested, about 20% had one in any assay.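 Negative percent growth values reflect cell death: -40 means 40% of the cells present at the start died, and -100 means all died.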

Key:
Assay in all cases: NCI-60 one-dose screen, 48 h (100 = growth as untreated, 0 = no growth, -100 = all killed)
Settings in all cases: 10 µM unless noted; active = growth percent below 10; inactive = the rest
[1] = system: NCI-H23 lung
[2] = system: NCI-H226 lung
[3] = system: NCI-H322M lung
[4] = system: HOP-62 NSCLC
[5] = system: NCI-H460 lung
[6] = system: A549/ATCC NSCLC
[7] = system: 786-0 renal
[8] = system: COLO 205 colon
[9] = system: DU-145 prostate
[10] = system: K-562 leukemia
[11] = system: MALME-3M melanoma
[12] = system: MDA-MB-231 breast
[13] = system: RXF 393 renal
[14] = system: SF-268 CNS
[15] = system: SF-539 CNS
[16] = system: UACC-257 melanoma
[17] = system: M14 melanoma
[18] = system: HOP-92 NSCLC
[19] = system: SF-295 CNS
[20] = system: NCI-H522 lung

Measured: growth

N#CC(C#N)=C(C#N)C#N
inactive: [1] 106% | [2] 101% | [3] 103% | [4] 108% | [5] 106% | [6] 99.9% | [7] 101% | [8] 114% | [9] 110% | [10] 108% | [11] 108% | [12] 106% | [13] 111% | [14] 96% | [15] 93.7% | [16] 97.8% | [17] 102%

O=S(=O)(c1ccc(O)cc1)c1ccccc1O
inactive: [2] 104% | [3] 111% | [4] 101% | [5] 105% | [18] 100% | [6] 112% | [8] 112% | [9] 111% | [10] 98% | [11] 113% | [12] 98.9% | [13] 117% | [14] 97.3% | [19] 112% | [15] 103% | [16] 111%

CN1CCC2(CC1)C(C#N)C(=O)NC(=O)C2C#N (configuration not stated)
inactive: [2] 96.1% | [4] 94.3% | [5] 106% | [18] 109% | [20] 110% | [6] 95.9% | [7] 104% | [8] 109% | [9] 112% | [10] 94.5% | [11] 107% | [12] 101% | [13] 104% | [14] 107% | [19] 94.1% | [15] 94.9% | [16] 90.7% | [17] 107%

Nc1ccc(S(=O)(=O)F)cc1
inactive: [1] 108% | [4] 109% | [5] 111% | [18] 110% | [20] 96.1% | [6] 102% | [7] 94.7% | [8] 112% | [9] 107% | [10] 91.8% | [11] 95.2% | [12] 117% | [13] 100% | [14] 99.8% | [19] 102% | [15] 103% | [16] 110% | [17] 107%

CC1(C)C2CCC1(CS(=O)(=O)O)C(=O)C2 (configuration not stated)
inactive: [1] 108% and 105% | [2] 128% and 102% | [3] 90.2% and 99.1% | [5] 111% and 108% | [18] 66.9% and 99.9% | [20] 95.4% and 107% | [6] 96.6% and 96.8% | [7] 101% and 98.8% | [8] 92.9% and 132% | [9] 109% and 125% | [10] 99.8% and 123% | [11] 85.1% and 105% | [12] 94.9% and 108% | [13] 137% and 123% | [14] 107% and 105% | [19] 101% and 100% | [15] 91% and 112% | [16] 99.5% and 96.6% | [17] 98% and 105%

O=[N+]([O-])c1ccc(P(=O)(O)O)cc1
inactive: [1] 105% | [2] 97.6% | [3] 101% | [5] 103% | [18] 85% | [20] 92.3% | [6] 103% | [7] 96% | [8] 103% | [9] 110% | [10] 108% | [11] 92.6% | [12] 109% | [13] 103% | [14] 106% | [19] 96% | [15] 103% | [16] 111% | [17] 96.1%
